Laboratory results: PubChem BioAssay (Tox21)
Values joined by “and” are separate entries in the source; they are usually repeats but may differ in a detail not shown here. Identical values can stand only once. Inconclusive results are not listed. Where a call stands in place of a potency, no number is given. More than one record can exist for a structure, and the calls need not agree. Active and inactive are the calls of the source. Unless noted, the call rests on the fitted dose curve; in most records, active means well fitted curve in the direction sought with a large enough effect in the repeat runs; inconclusive means weak or mixed curves; inactive means no such curve, though single readings can be large; an effect the other way counts as inactive or inconclusive.

How the values were obtained:
[1] = qHTS assay to identify small molecule antagonists of the estrogen receptor alpha (ER-alpha) signaling pathway using the BG1 cell line in the presence of 0.1 nM 17-beta-estradiol - cell viability counter screen (AID 1259241); further: nearly all actives have a fitted effect of over 40% in size; further: potency means the concentration at half of the fitted maximal effect
How it was run: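 VM7Luc4E2 cells (endogenous full-length ER-alpha, 4xERE-luciferase), cultured 5 days in charcoal-stripped serum, exposed to compounds with 0.1 nM 17beta-estradiol (final) for 22 hr at 37C. Viability read in same wells as live-cell protease fluorescence after 30 min.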

[2] = qHTS assay to identify small molecule antagonists of the androgen receptor (AR) signaling pathway using the MDA cell line in the presence of 0.5 nM R1881 - cell viability counter screen (AID 1259242); further: nearly all actives have a fitted effect of over 45% in size; further: potency means the concentration at half of the fitted maximal effect
How it was run: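 Steps: plate MDA-kb2 cells, rest 5 hr at 37C without CO2; pin in compounds in DMSO; add R1881 to 0.5 nM final; incubate 16 hr; add CellTiter-Fluor, 30 min; read fluorescence.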

[3] = target: Estrogen receptor (Homo sapiens) (UniProt P03372); assay: qHTS assay to identify small molecule antagonists of the estrogen receptor alpha (ER-alpha) signaling pathway using the BG1 cell line in the presence of 0.1 nM 17-beta-estradiol (AID 1259244); further: nearly all actives have a fitted effect of over 50% in size
How it was run: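 Antagonist mode: compounds in DMSO are pinned onto VM7Luc4E2 reporter cells, 0.1 nM final 17beta-estradiol is added, and after 22 h at 37C luciferase luminescence is measured with ONE-Glo.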

[4] = qHTS assay to identify small molecule phospholipidosis (PLD) inducers (AID 1259344; active means well fitted curve in the direction sought with a large enough effect; an effect the other way counts as inactive or inconclusive)
How it was run: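 Accumulated phospholipid, stained red by LipidTOX during 24 h compound treatment of HepG2 cells at 37 C, is quantified from images as pit number and intensity, normalised per cell using Hoechst-stained nuclei.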

[5] = qHTS assay to identify small molecule HDAC inhibitors (AID 1259364);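 further: wild-type HCT-116 cells with endogenous class I/II HDAC activity; top concentration of the series differs between compounds; nearly all actives have a fitted effect of over 45% in size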
How it was run: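 Cells (HCT-116, wild type) are seeded at 1,500 per well, incubated overnight, treated with compound in DMSO for 2 hr, then developed with HDAC-Glo I/II reagent for 30 min at room temperature.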

[6] = qHTS assay to identify small molecule agonists of the sonic hedgehog signaling (Shh) pathway - cell viability counter screen (AID 1259366); further: nearly all actives have a fitted effect of over 50% in size; further: potency means the concentration at half of the fitted maximal effect
How it was run: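 NIH/3T3-derived Gli1-Luc reporter cells, 2,000 per well, received compound after 4 h and were treated about 23 h at 37C. Viability measured in the same wells by CellTiter-Fluor fluorescence after 1 h.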

[7] = qHTS assay to identify small molecule antagonists of the sonic hedgehog signaling (Shh) pathway - cell viability counter screen (AID 1259367); further: nearly all actives have a fitted effect of over 55% in size; further: potency means the concentration at half of the fitted maximal effect
How it was run: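 CellTiter-Fluor signal in conditioned medium-stimulated 3T3 Gli1-Luc cells, 23 hr compound exposure, 37C.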

[8] = qHTS assay to identify small molecule agonists of the sonic hedgehog signaling (Shh) pathway (AID 1259368; calls by dose curve;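 further: NIH/3T3-derived 3T3Gli1-Luc cells carrying a stable Gli1-driven firefly luciferase reporter; series mostly up to about 92 µM; nearly all actives have a fitted effect of over 15% in size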)
How it was run: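 Cells of a mouse NIH/3T3 clone stably expressing luciferase under the Gli1 transcriptional response element are exposed to test chemicals for 24 hr at 37 C. Pathway activation is detected as a rise in luminescence.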

[9] = qHTS assay to identify small molecule antagonists of the sonic hedgehog signaling (Shh) pathway (AID 1259369; calls by dose curve; further: nearly all actives have a fitted effect of over 45% in size; further: potency means the concentration at half of the fitted maximal effect)
How it was run: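 Cells are plated and held 4hr at 37 C, compounds (DMSO) are pinned in, conditioned medium is added to stimulate the pathway, and after 24hr luciferase reagent is added for 30min before luminescence is read.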

[10] = qHTS assay to identify small molecule agonists of the androgen receptor (AR) signaling pathway in the presence of an antagonist - cell viability counter screen (AID 1259379); further: nearly all actives have a fitted effect of over 25% in size; further: potency means the concentration at half of the fitted maximal effect
How it was run: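 Cytotoxicity is assessed by CellTiter-Fluor in MDA-kb2 cells carrying an MMTV-driven luciferase reporter. Cells receive 3.0uM nilutamide plus compounds at 15 concentrations and incubate 16 hr at 37C without CO2 before fluorescence reading.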

[11] = qHTS assay to identify small molecule agonists of the estrogen receptor beta (ER-beta) signaling pathway - cell viability counter screen (AID 1259380); further: nearly all actives have a fitted effect of over 30% in size; further: potency means the concentration at half of the fitted maximal effect
How it was run: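 Cytotoxicity is measured in parallel with the reporter screen: after 16 hr compound exposure at 37C and a 2 hr LiveBLAzer step, CellTiter-Glo is added to the same ER-beta-UAS-bla HEK293T wells and luminescence read after 30 min.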

[12] = qHTS assay to identify small molecule antagonists of the estrogen receptor beta (ER-beta) signaling pathway - cell viability counter screen (AID 1259382); further: nearly all actives have a fitted effect of over 55% in size; further: potency means the concentration at half of the fitted maximal effect
How it was run: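 Cytotoxicity counter screen multiplexed with the beta-lactamase antagonist assay: GripTite HEK293T ER-beta-bla cells were treated 16 hr with test chemicals in the presence of 1nM 17-beta-estradiol, and viability was measured by CellTiter-Glo.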

[13] = target: Estrogen receptor (Homo sapiens) (UniProt P03372); assay: qHTS assay to identify small molecule agonists of the estrogen receptor alpha (ER-alpha) signaling pathway in the presence of an antagonist (AID 1259383; calls by dose curve; further: top concentration of the series differs between compounds; nearly all actives have a fitted effect of over 15% in size)
How it was run: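 Agonist-mode confirmation in the presence of the ER antagonist ICI-182,780 at 10.0nM final. Breast-derived VM7Luc4E2 reporter cells were exposed to compounds for 22hr, and ERE-driven luciferase was quantified by luminescence.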

[14] = qHTS assay to identify small molecule agonists or antagonists of the thyroid stimulating hormone receptor (TSHR) signaling pathway - wild type cell line counter screen (AID 1259384; calls by dose curve; further: potency means the concentration at half of the fitted maximal effect)
How it was run: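 Counter screen in untransfected Hek293: compounds (15-point titration, triplicate) plus phosphodiesterase inhibitor Ro20-1724 added after 18 h plating; 30 min RT. Intracellular cAMP via competitive d2/cryptate immunoassay, 1 h incubation.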

[15] = target: Thyrotropin receptor (Homo sapiens) (UniProt P16473); assay: qHTS assay to identify small molecule antagonists of the thyroid stimulating hormone receptor (TSHR) signaling pathway (AID 1259385; calls by dose curve; further: nearly all actives have a fitted effect of over 20% in size)
How it was run: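 Antagonist mode: compound-treated TSHR-expressing HEK293 cells were stimulated with 1.5 ng/mL TSH (final) in presence of Ro20-1724 for 30 min at RT. HTRF cAMP detection after 1 h; each compound tested at 15 concentrations, triplicate.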

[16] = qHTS assay to identify small molecule agonists of the estrogen receptor alpha (ER-alpha) signaling pathway in the presence of an antagonist - cell viability counter screen (AID 1259386); further: nearly all actives have a fitted effect of over 30% in size; further: potency means the concentration at half of the fitted maximal effect
How it was run: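 Cytotoxicity was measured in parallel with the ERE-luciferase agonist screen, in the same wells. The cells were VM7Luc4E2, which endogenously express ER-alpha, and treatment was with compounds plus 10.0nM ICI-182,780 for 22hr.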

[17] = qHTS assay to identify small molecule HDAC inhibitors - cell viability counter screen (AID 1259365); further: series mostly up to about 92 µM; nearly all actives have a fitted effect of over 50% in size
How it was run: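 Wild-type HCT-116 cells, 1,500/well, cultured overnight, then compound-treated 2 h at 37 C. Viability measured as ATP luminescence with CellTiter-Glo after 30 min at room temperature.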

[18] = target: Estrogen receptor beta (Homo sapiens) (UniProt Q92731); assay: qHTS assay to identify small molecule agonists of the estrogen receptor beta (ER-beta) signaling pathway (AID 1259377; active means well fitted activation curve with a large enough effect in the signal ratio in the repeat runs, not every such curve was filed as active; the % refers to the signal ratio)
How it was run: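 ER-beta-UAS-bla HEK293T cells in medium with 2% charcoal-stripped FBS were exposed to compounds for 16 h at 37C. Beta-lactamase reporter activity was read as fluorescence after 2 h with LiveBLAzer B/G FRET substrate at room temperature.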

Sequence of Thyrotropin receptor (Homo sapiens) (P16473 whole entry, looked up): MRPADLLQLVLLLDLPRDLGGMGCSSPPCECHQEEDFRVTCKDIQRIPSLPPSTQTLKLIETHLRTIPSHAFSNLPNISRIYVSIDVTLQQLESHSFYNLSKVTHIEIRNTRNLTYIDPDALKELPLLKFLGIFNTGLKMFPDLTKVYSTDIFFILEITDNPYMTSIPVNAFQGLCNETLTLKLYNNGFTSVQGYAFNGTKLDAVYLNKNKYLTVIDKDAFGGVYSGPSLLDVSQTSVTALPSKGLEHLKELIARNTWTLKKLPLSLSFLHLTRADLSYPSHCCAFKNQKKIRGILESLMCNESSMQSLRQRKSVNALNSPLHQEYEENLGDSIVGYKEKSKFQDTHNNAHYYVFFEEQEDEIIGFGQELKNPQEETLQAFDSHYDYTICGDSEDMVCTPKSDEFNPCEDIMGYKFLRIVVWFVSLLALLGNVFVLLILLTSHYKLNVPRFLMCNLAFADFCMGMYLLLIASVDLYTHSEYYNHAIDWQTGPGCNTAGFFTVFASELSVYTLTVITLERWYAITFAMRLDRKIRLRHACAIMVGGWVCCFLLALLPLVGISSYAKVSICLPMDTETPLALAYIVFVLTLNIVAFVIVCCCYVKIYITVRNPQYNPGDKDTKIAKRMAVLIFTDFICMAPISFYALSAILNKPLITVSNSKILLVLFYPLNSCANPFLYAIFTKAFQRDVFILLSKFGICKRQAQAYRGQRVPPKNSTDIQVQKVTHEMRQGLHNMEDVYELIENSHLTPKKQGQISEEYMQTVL
Sequence of Estrogen receptor (Homo sapiens) (P03372 whole entry, looked up): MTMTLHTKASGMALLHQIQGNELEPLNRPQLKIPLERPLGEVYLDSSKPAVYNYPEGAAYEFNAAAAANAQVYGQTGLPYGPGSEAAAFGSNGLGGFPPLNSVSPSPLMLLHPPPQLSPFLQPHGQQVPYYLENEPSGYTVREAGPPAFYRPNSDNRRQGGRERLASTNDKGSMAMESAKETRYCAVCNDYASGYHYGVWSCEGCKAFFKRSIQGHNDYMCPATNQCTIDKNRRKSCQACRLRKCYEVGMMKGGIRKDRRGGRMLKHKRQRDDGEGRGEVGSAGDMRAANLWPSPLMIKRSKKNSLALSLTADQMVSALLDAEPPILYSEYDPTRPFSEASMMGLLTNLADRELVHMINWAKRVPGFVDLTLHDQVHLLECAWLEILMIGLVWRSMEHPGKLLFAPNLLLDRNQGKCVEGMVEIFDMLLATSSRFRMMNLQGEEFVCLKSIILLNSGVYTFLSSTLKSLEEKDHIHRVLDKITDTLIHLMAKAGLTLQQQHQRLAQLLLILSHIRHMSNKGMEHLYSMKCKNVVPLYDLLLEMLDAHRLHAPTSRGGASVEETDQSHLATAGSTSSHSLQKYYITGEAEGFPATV
Sequence of Estrogen receptor beta (Homo sapiens) (Q92731 whole entry, looked up): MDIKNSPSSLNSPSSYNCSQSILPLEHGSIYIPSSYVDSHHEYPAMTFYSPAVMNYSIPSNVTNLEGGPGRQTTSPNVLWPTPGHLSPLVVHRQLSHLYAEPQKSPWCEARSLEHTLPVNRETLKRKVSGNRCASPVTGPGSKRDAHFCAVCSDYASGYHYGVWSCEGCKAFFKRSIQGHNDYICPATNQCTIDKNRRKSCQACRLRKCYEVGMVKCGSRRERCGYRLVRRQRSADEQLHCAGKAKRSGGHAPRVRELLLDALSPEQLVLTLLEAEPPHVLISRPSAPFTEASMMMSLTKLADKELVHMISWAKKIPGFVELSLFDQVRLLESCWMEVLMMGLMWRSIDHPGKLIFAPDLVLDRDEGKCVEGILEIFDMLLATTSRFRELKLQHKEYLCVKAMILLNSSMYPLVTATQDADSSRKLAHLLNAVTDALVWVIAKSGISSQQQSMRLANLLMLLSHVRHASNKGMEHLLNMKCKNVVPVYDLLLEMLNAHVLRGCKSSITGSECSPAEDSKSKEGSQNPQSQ

SMILES | Potency [1] | Potency [2] | Potency [3] | Potency [4] | Potency [5] | Potency [6] | Potency [7] | outcome [8] | Potency [9] | Potency [10] | Potency [11] | Potency [12] | Potency [13] | Potency [14] | Potency [15] | Potency [16] | Potency [17] | Potency [18] | PLD induction [4]
CCOC(N)=O | inactive | inactive | inactive | inactive | inactive | inactive | inactive | inactive | inactive | inactive | inactive | inactive | inactive | inactive | inactive | inactive |  |  | 
CC(=O)CCC(=O)O | inactive | inactive | inactive | inactive |  | inactive | inactive | inactive | inactive | inactive | inactive | inactive | inactive | inactive | inactive | inactive |  |  | 
NC(CO)(CO)CO | inactive | inactive | inactive | inactive |  | inactive | inactive | inactive | inactive | inactive | inactive | inactive | inactive | inactive | inactive | inactive |  |  | 
NC(=O)c1cccnc1 | inactive | inactive | inactive | inactive |  | inactive | inactive | inactive | inactive | inactive | inactive | inactive | inactive | inactive | inactive | inactive | inactive | inactive | 
C1=CC2C3C=CC(C3)C2C1 (centres undefined) | inactive | inactive |  |  | inactive | inactive | inactive | inactive |  | inactive | inactive | inactive |  | inactive |  | inactive |  |  | -3.38% [at 3.15 µM] (inactive)
CC(C)NCC(O)c1ccc(O)c(O)c1 (centres undefined) | inactive | inactive |  | inactive | inactive | inactive | inactive | inactive | inactive | inactive | inactive | inactive |  | 4.98 nM (active) and 5.87 nM (active) and 5.7 nM (active) | inactive | 54.5 µM (active) | inactive | inactive | 
CC(=O)Nc1c(I)c(NC(C)=O)c(I)c(C(=O)O)c1I | inactive | inactive |  | inactive | inactive | inactive | inactive | inactive | inactive | inactive | inactive | inactive |  | inactive | inactive | inactive | inactive |  | 
CN(C)CCOC(C)(c1ccccc1)c1ccccn1 (centres undefined) | inactive | inactive |  | inactive |  | inactive | inactive | inactive | inactive | inactive | inactive | inactive |  | inactive | inactive | inactive | inactive | inactive | 
Nc1c2c(nc3ccccc13)CCCC2 | inactive | inactive | inactive |  |  | inactive | inactive | inactive | 8.63 µM (active) and 13.7 µM (active) | inactive | inactive | inactive | inactive | inactive | inactive | inactive |  | inactive | 
C=C1CC[C@H](O)C/C1=C\C=C1/CCC[C@]2(C)[C@@H]([C@H](C)CCCC(C)C)CC[C@@H]12 | inactive | inactive |  | inactive | inactive |  |  | inactive | 17.1 µM (active) |  | 42.9 µM (active) | 30.4 µM (active) | inactive | inactive | inactive |  | inactive |  | 
CCCCNC(=O)NS(=O)(=O)c1ccc(C)cc1 | inactive | inactive |  | inactive | inactive | inactive | inactive | inactive | inactive | inactive | inactive | inactive |  |  |  |  |  |  | 
O=C(O)CC(O)C(=O)O (centres undefined) | inactive | inactive |  | inactive | inactive | inactive | inactive | inactive | inactive | inactive | inactive | inactive |  | inactive | inactive |  | inactive | inactive | 
CN(C)C(=S)SC(=S)N(C)C | 2.5 µM (active) and 5.45 µM (active) and 3.76 µM (active) | 2.5 µM (active) and 1.72 µM (active) and 3.35 µM (active) |  | inactive | inactive | 3.14 µM (active) and 545 nM (active) and 2.11 µM (active) | 789 nM (active) and 217 nM (active) and 6.68 µM (active) | inactive | 280 nM (active) and 109 nM (active) and 2.66 µM (active) | 3.96 µM (active) and inactive | 1.25 µM (active) and 2.17 µM (active) and 1.06 µM (active) | 1.37 µM (active) and 1.88 µM (active) |  | inactive | inactive | 35.3 µM (active) and 3.06 µM (active) and inactive | inactive |  | 
